Experimental data reported in PubChem BioAssay (NCI).
This is part of a sample that, as a whole, favours compounds with a hit. Of some 83,000 tested, about 20% had one in any assay.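 Single-dose data. Exposure time 48 hours. Values below 10 considered active.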 Active and inactive are the calls of the source.

Tested on: HL-60(TB) leukemia
Assay: NCI-60 one-dose screen, 48 h (100 = growth as untreated, 0 = no growth, -100 = all killed)
Conditions: 10 µM unless noted

Row | SMILES | growth
1 | Cc1ccccc1[C@H]1C(C(=O)c2ccc(Cl)cc2)C2(N[C@@H]1c1ccccc1)C(=O)Nc1ccc(Br)cc12 (some centres undefined) | -1.57% (active)
2 | O=C(CNc1nc(-c2ccccc2)cs1)Nc1ccccc1 | -30.5% (active)
3 | Cc1ccc(-c2nc(C#N)c(S(=O)(=O)N3CCN(S(C)(=O)=O)CC3)o2)cc1 | 2.43% (active)
4 | C#C[C@]1(O)CC[C@H]2[C@@H]3CC=C4c5sc(Nc6cc(C)cc(C)n6)nc5CC[C@]4(C)[C@H]3CC[C@@]21C | -16.4% (active)
5 | OC(c1ccccc1)(c1ccccc1)C1CCN(c2ccc3nnc(Cl)n3n2)CC1 | -33.6% (active)
6 | C#CCOc1cc(N(CC)CC)ccc1C(C(=O)NC(C)(C)C)N(C(=O)C1CCc2cc(F)ccc2O1)c1ccc(F)c(Cl)c1 (centres undefined) | 27.2% (inactive)
7 | COc1ccc(CN2[C@H](C(=O)NCc3ccc(C(=O)NO)cc3)Cc3c([nH]c4ccccc34)[C@H]2C2CC2)cc1 | 11% (inactive)
8 | CC(C)Sc1nc(NCCc2c[nH]c3ccccc23)c(C#N)c(-c2ccccc2)n1 | 19.3% (inactive)
9 | CCCCSc1nc(NCCc2c[nH]c3ccccc23)c(C#N)c(-c2ccc(OC)cc2)n1 | 42.5% (inactive)
10 | COc1ccc(C2CC(c3ccc(S(=O)(=O)NCCNc4nc(Nc5ccc(F)cc5)nc(N(C)C)n4)cc3)=Nc3c(N)nc(N)nc3N2)cc1 (centres undefined) | 52.5% (inactive)
11 | C/C(=N\N=C1/C(=O)Nc2ccccc21)c1ccc2c(c1)Nc1ccccc1S2 | 63.6% (inactive)
12 | Clc1ccc(/C=N/Nc2ncnc3sc4c(c23)CCN(Cc2ccccc2)C4)cc1 | -8.28% (active)
13 | Nc1nc(C(F)(F)F)cs1 | 102% (inactive)
14 | COc1ccc(C2=NN(C(=O)[C@H]3[C@@H](c4ccco4)c4sc(=O)[nH]c4S[C@@H]3C)C(c3ccc4ccccc4c3)C2)cc1 (some centres undefined) | 2.93% (active)
15 | C=C1CC[C@@H]2[C@]3(C)COC(c4cn(-c5ccccc5)nc4-c4ccccc4)O[C@@H]3CC[C@@]2(C)[C@@H]1C/C=C1/C(=O)OC[C@H]1O (some centres undefined) | -33.7% (active)
16 | CO[C@@H]1CSSC1Cn1nc(-c2ccc(Oc3ccccc3)cc2)c2c(N)ncnc21 (some centres undefined) | 13.3% (inactive)
17 | CC(C)Sc1nc(NC2CC2)c(C#N)c(-c2ccccc2)n1 | 98.1% (inactive)
18 | COc1ccc2[nH]cc(-c3nnc(N)nc3-c3c[nH]c4ncc(Br)cc34)c2c1 | 103% (inactive)
19 | Cc1cc2nc3c4ccccc4n(CCO)c3nc2cc1C | 101% (inactive)
20 | CN1CCN(Cc2ccc(C(=O)Nc3cccc(Nc4ccc5c(O)cccc5n4)c3)cc2C(F)(F)F)CC1 | -34.1% (active)

Row | SMILES | growth
21 | COc1cc(CNC(=O)C[C@H](C)CCC=C(C)C)ccc1OCc1cn(-c2cccc(C(F)(F)F)c2)nn1 | 96.3% (inactive)
22 | CC(=O)Oc1ccc(/C=C/C(=O)N[C@@H](Cc2ccccc2)C(O)C(=O)NCc2ccccc2)cc1OC(C)=O (some centres undefined) | 79.4% (inactive)
23 | COc1cc(NC(=O)CSc2nnc(-c3ccc(-c4nc5ccc(Cl)cc5[nH]4)cc3)o2)cc(OC)c1OC | 8.77% (active)
24 | CN1C(=O)/C(=C/c2nccs2)SC1=S | 89% (inactive)
25 | Cc1ccc(-c2nc(Nc3ccccc3C(=O)O)c3ccccc3n2)cc1 | 17.8% (inactive)
26 | Nc1nnc(-c2cncc(Br)c2)c(-c2c[nH]c3ccc(Br)cc23)n1 | 36.7% (inactive)
27 | Cc1ccc(C2CC(c3ccc(S(=O)(=O)NCCNc4nc(N(C)C)nc(N5CCOCC5)n4)cc3)=Nc3c(N)nc(N)nc3N2)cc1 (centres undefined) | 35.8% (inactive)
28 | COc1ccc2c(c1)N=c1c-2cc2c(O)[nH]c(=S)n2c1=O | -13.3% (active)
29 | COc1cc(/C=C/C(=O)c2cnn(-c3cc(=O)[nH]c4ccc(Cl)cc34)c2C)cc(OC)c1OC | -23.1% (active)
30 | Cn1cc(-c2cc(N)n3nc(-c4c[nH]c5ccc(Br)cc45)cc3n2)c2cc(Br)cnc21 | -44.2% (active)
31 | COc1cc2c(cc1OC)CN(CCCCOc1cc(O)c3c(=O)cc(-c4ccccc4)oc3c1)CC2 | 7.79% (active)
32 | COc1nc(N)ncc1-c1ccc2ncnc(N3CCc4cc(F)c(Cl)cc43)c2c1 | 47% (inactive)
33 | C=C1CC[C@@H]2[C@]3(C)COC(c4cn[nH]c4-c4ccc(Br)cc4)O[C@@H]3CC[C@@]2(C)[C@@H]1C/C=C1/C(=O)OCC1O (some centres undefined) | -8.14% (active)
34 | O=C(Nc1ccc(Cl)c(C(F)(F)F)c1)c1cncc(C#Cc2cnc3ccc(N4CCOCC4)nn23)c1 | -21.7% (active)
35 | Cn1cc(-c2nnc(N)nc2-c2c[nH]c3ccc(Br)cc23)c2cc(Br)cnc21 | 29.8% (inactive)
36 | COc1cnc2c(c1)C(=O)c1c-2n(CCCNCCO)c(=O)c2cc(OC)c(OC)cc12 | 61.3% (inactive)
37 | CN(C)CCCNC(=S)Nc1ccc(/C=C/c2ccc(Cl)cc2)cc1 | -22.4% (active)
38 | O=c1[nH]c2ccccc2cc1CSc1ccc(Nc2nccc(-c3ccc4c(c3)OCO4)n2)cc1 | 97.4% (inactive)
39 | COc1ccc(/C=C/C(=O)c2ccc(N3CCN(C)CC3)cc2)c(C(F)(F)F)c1 | -24.7% (active)
